Data from PubChem BioAssay.
Activity calls are given as the source filed them.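 Rule for the calls: active = compounds killing one labelled cell type while sparing the other, by normalised counts and ratio limits, not self-fluorescent; inactive = the rest.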

Experiment: differential killing of epithelial or mesenchymal cells, primary screen, imaging, PC-3E GFP, TEM4-18 mCherry, co-culture (AID 1345086);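 note: cells exposed to compound for 72 h before imaging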;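 for red/green cell ratio (normalised): normalised mesenchymal count divided by normalised epithelial count so high means epithelial killing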
Details: imaging cell counts, at 1 µM; for red/green cell ratio (normalised): actives lie on both sides, counts scaled to control wells, 1 = unselective
[1] = measured here: epithelial PC-3E GFP cell survival
[2] = measured here: mesenchymal TEM4-18 mCherry cell survival

Structure (SMILES) | red/green cell ratio (normalised) | normalised cell number [1] | normalised cell number [2]
C=C[C@@](C)(O)CCC1C(=C)C[C@H](OC(C)=O)C2C(C)(C)CCCC12C (some centres undefined) | 1.05 (inactive) | 1.03 | 1.08
Clc1ccc(Br)cc1OCC1CCCNC1 (centres undefined) | 0.91 (inactive) | 1.28 | 1.17
O=c1c(O)cc([C@H]2Oc3cc(O)cc(O)c3C[C@H]2O)cc2c([C@H]3Oc4cc(O)cc(O)c4C[C@@H]3O)cc(O)c(O)c12 | 0.92 (inactive) | 1.03 | 0.95
